We go through 32 compounds from PubChem BioAssay.

For assay [1], the target named is Nuclear receptor coactivator 3 (Homo sapiens) (UniProt Q9Y6Q9). Nature of the assay: NCOA3 GAL4-fusion reporter inhibition – cell-based, luminescence, quadruplicate, confirmation (AID 588792;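 active = mean inhibition over 43.08%, the solvent-only control mean plus 3 SD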;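 also: 0% = DMSO treated cells and 100% = gossypol at 36 µM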). The note with it: HEK293 GAL4-SRC3 luciferase reporter, at 3.6 µM, stronger effect = higher value.
The test system of assay [2] is transactivating tegument protein VP16 (Human herpesvirus 1), Gal4-VP16 luciferase reporter. The assay is described as follows: repression of VP16-driven luciferase reporter – cell-based, luminescence, high throughput, counter-screen for SRC3 inhibitor project (AID 588794). To be noted: mammalian cells, at 3.6 µM, stronger effect = higher value.

A number with no mark means an inactive call. Active and inactive are the calls of the source. Rule as the data show it, unless noted: active = inhibition above about 30%; inactive = the rest.

Nuclear receptor coactivator 3 (Homo sapiens), sequence (Q9Y6Q9 whole entry, looked up, the tested form may be a part): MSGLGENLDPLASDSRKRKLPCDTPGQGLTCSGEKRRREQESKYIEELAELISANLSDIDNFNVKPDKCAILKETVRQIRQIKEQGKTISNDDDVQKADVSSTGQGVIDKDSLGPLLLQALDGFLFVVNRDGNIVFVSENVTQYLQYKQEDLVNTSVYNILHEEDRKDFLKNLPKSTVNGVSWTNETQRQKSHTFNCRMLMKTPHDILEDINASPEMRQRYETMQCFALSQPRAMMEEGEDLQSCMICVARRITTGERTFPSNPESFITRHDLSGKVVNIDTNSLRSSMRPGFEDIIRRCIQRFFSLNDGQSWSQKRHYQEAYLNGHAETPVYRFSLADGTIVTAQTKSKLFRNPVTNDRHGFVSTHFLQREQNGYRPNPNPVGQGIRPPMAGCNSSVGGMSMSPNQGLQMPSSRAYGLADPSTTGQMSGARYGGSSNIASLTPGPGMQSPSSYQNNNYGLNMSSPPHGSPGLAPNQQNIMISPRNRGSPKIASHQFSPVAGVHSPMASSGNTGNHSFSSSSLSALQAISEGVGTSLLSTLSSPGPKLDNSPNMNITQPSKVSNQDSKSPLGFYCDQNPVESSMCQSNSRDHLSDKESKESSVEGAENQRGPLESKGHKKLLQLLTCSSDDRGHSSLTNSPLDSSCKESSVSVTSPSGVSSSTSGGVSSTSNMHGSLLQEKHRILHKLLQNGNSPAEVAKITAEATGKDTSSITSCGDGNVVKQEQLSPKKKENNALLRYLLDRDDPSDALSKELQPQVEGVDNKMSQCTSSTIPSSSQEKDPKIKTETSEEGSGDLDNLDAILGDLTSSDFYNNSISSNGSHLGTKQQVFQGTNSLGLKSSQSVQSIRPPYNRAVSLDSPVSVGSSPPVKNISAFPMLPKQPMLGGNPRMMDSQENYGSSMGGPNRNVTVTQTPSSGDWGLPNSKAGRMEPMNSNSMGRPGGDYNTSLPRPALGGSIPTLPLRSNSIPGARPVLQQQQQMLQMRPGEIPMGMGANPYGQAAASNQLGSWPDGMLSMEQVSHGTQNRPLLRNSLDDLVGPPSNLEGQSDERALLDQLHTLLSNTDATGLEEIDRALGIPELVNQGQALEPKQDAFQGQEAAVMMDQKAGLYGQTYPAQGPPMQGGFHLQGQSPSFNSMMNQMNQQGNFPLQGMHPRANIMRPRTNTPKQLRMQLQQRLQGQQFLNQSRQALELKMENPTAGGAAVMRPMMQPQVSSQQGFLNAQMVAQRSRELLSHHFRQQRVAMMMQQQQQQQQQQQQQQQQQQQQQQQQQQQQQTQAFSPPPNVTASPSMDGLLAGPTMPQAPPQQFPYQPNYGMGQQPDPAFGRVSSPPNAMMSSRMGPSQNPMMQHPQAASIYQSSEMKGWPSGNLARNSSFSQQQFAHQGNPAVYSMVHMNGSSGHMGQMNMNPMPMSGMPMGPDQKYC

Consider `CNC(=O)c1ccc(-c2sc3nc(N4CCOCC4)c4c(c3c2N)CC(C)(C)OC4)o1`, for which the results for the inhibition in assay [1] and in assay [2] were 3.63% and -22.1%, respectively.
As to `O=C(N/N=C/c1cc(Br)ccc1O)c1cccc(N2CCCC2=O)c1`, the inhibition is 1.45% in assay [1] and 30.7% (active) in assay [2].
As for `c1ccc2c(c1)Nc1ccncc1S2`, the inhibition is 31.2% in assay [1] and 16.4% in assay [2].
Take `CC(C)CN=C(NS(=O)(=O)c1ccccc1)C(Cl)(Cl)Cl`: the inhibition in assay [1] was 24.3%; in assay [2], 16.1%.
The corresponding values for `O=C(Cn1cnc([N+](=O)[O-])n1)N/N=C/c1cc(Cl)ccc1O` are 20.3% and 27.4%.
Take `COc1ccc(OC)c(NC(=O)c2cccc(N3C(=O)C4C5C=CC(C6CC56)C4C3=O)c2)c1` (centres undefined): the figures for the inhibition in assay [1] and in assay [2] were -11.6% and 7.26%, respectively.
Take `C[C@H](NS(=O)(=O)c1ccc(Cl)cc1)C(=O)OCC(=O)NC(=O)Nc1ccc2c(c1)OCCO2`: the inhibition in assay [1] is -39.7%; in assay [2] it was -25.8%.
For `O=C(CC12CC3CC(CC(C3)C1)C2)Nc1nncs1`, the inhibition in assay [1] is 15.4%; in assay [2], 19.6%.
In the case of `COc1cc(/C=C2\SC(=S)N(CCC(=O)NC3CCCC3)C2=O)cc(OC)c1OC`, the figures for the inhibition in assay [1] and in assay [2] were -4.46% and 9.3%, respectively.
Consider `O=c1[nH]c(=O)n(C2CC(O)C(CO)O2)cc1I` (centres undefined), for which the inhibition in assay [1] is 23.1%; in assay [2] it was 11.8%.
The matching figures for `COc1ccc2nc(C)cc(Nc3ccc(N4CCN(C)CC4)cc3)c2c1`: 71.8% (active) and 35.3% (active).
The corresponding values for `Cc1ccc(S(=O)(=O)CCC(=O)N2CCN(c3ccc(Cl)cc3)CC2)cc1` are -1.83% and 2.47%.
Take `Cc1ccc(C(=O)N(Cc2cccs2)C2CCS(=O)(=O)C2)cc1` (centres undefined): the results for the inhibition in assay [1] and in assay [2] were -5.57% and 0.26%, respectively.
Consider `COc1ccc(/C=C/C(=O)C23CC4CC(CC(C4)C2)C3)cc1CN1CCOCC1`, for which the inhibition in assay [1] is 22.6%; in assay [2], 6.66%.
The corresponding values for `COc1ccc(-n2nc(C(=O)NCC(=O)NCC3COc4ccccc4O3)c3ccccc3c2=O)cc1OC` (centres undefined) are -4.76% and -7.63%.
The corresponding values for `COc1ccc(C(C(=O)NC2CCCCC2)N(C(=O)CCl)c2ccc(Cl)cc2)cc1` (centres undefined) are 54.1% (active) and 24.8%.
Regarding `Nc1nc2c(F)cccc2s1`, the inhibition in assay [1] is -3.71%; in assay [2] it was 0.2%.
The corresponding values for `CC(=O)c1ccc(Sc2nnnn2-c2ccccc2)c([N+](=O)[O-])c1` are 11.4% and -10.4%.
Take `CC(C)c1nc(Cl)c(C#N)c2c1CCCC2`: the inhibition in assay [1] was 26%; in assay [2], 37% (active).
The matching figures for `CCn1c(C)nc2cc(C(=O)N/N=C(\C)c3ccc(OC)cc3O)ccc21`: 24.6% and 8.7%.
The corresponding values for `Cc1[nH]n(C)c(=O)c1N=Nc1ccc(S(C)(=O)=O)cc1` are 8.44% and -1.15%.
The corresponding values for `Cc1cccc(NC(=O)c2cc(-c3ccccn3)nc3ccccc23)c1C` are -9.5% and 8.29%.
As for `CC1(C)CC2(CC(c3ccccc3F)c3cc(Cl)c(O)cc3O2)NC(=S)N1` (centres undefined), the inhibition is 16.6% in assay [1] and 6.57% in assay [2].
`CCN1CCN(c2cc(C)c3cc(NC(=S)N4CCCC(C)C4)ccc3n2)CC1` (centres undefined): the inhibition was 45.3% (active) in assay [1] and 31.4% (active) in assay [2].
The corresponding values for `COc1cc(C(F)(F)F)c(C(=O)N(C)Cc2cc(Cl)cc(Cl)c2)cn1` are -10.3% and -2.09%.
For `CN[C@H]1CCc2cc(OC)c(OC)c(OC)c2-c2ccc(OC)c(=O)cc21`, the inhibition in assay [1] is 40.5%; in assay [2], -10.4%.
The corresponding values for `CCOc1ccc(N(CC)C(=O)Cc2c(C(=O)O)n(C)c3ccccc23)cc1` are -8.28% and 7.58%.
Turning to `CC(C)(C)CNC(=O)[C@]1(C)CCC[C@@]2(C)C3CC[C@@]4(C)C[C@]3(CCC21)CC4=O` (some centres undefined), the inhibition in assay [1] is 9.18%; in assay [2], 17.9%.
The matching figures for `COc1ccccc1NC(=O)Nc1nnc(Cc2ccccc2F)s1`: 5.82% and 20.4%.
The matching figures for `CCCC(C(=O)NC(C)(C)C)N(C(=O)c1snc(C(N)=O)c1N)c1ccc2c(c1)OCCO2` (centres undefined): 15.9% and 2.4%.
The matching figures for `COc1ccc(S(=O)(=O)N2CCCCCC2)cc1C(=O)N(C)CC(=O)Nc1cc(C)ccc1C`: 8.3% and 10.6%.
As to `CCOC1=C2CN(S(=O)(=O)c3ccc(C)cc3)[C@H](c3ccc(CC)cc3)C[C@@H]2N(S(=O)(=O)c2ccc(C)cc2)[C@H](c2ccccc2)C1`, the inhibition was 10.9% in assay [1] and 35.4% (active) in assay [2].
